This passage reports Potency and outcome results from PubChem BioAssay (Tox21).

Each structure is given as a SMILES string. Values joined by “and” are separate entries in the source; they are usually repeats but may differ in a detail not shown here. Equal values may be shown once. Results filed as inconclusive are left out. Some compounds were tested as several samples or in several runs, with calls that do not always agree. Active and inactive are the calls of the source. Unless noted, calls come from the whole dose curve; as a rule, active = well fitted curve in the direction sought with a large enough effect in the repeat runs; inconclusive = weak or mixed curves; inactive = no such curve, though single readings can be large; an effect the other way counts as inactive or inconclusive.

The nature of test [1]: qHTS assay for small molecule agonists of the p53 signaling pathway - cell viability (AID 651633; calls by dose curve; note: nearly all actives have a fitted effect of over 30% in size; note: potency is the fitted concentration of half-maximal effect). In outline:
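p53RE-bla cells were treated with compound for 16 hours at 37 C. Cytotoxicity was then measured as CellTiter-Glo luminescence after 30 min at room temperature.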
(In general: In qHTS, concentration-response curves come from the screen itself.)

The nature of test [2]: qHTS assay for small molecule disruptors of the mitochondrial membrane potential - cell viability (AID 720634; calls by dose curve; note: nearly all actives have a fitted effect of over 20% in size; note: potency is the fitted concentration of half-maximal effect). Summed up: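 HepG2, 1 hr compound, 37 C. ATP luminescence via CellTiter-Glo, 30 min RT, same well as m-MPI.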
Test [3] is described as follows: qHTS assay for small molecule disruptors of the mitochondrial membrane potential (AID 720635). Note: potency is the fitted concentration of half-maximal effect. In outline: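 HepG2 cells exposed to compound 1 hr at 37C, then Mito-MPS dye 30 min. Ratio read of aggregate (540/590 nm) versus monomer (490/535 nm) fluorescence.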
In test [4] the target is Glucocorticoid receptor (Homo sapiens) (UniProt P04150). In words: qHTS assay to identify small molecule agonists of the glucocorticoid receptor (GR) signaling pathway (AID 720691; active = well fitted activation curve with a large enough effect in the signal ratio in the repeat runs, not every such curve was filed as active; the % refers to the signal ratio; note: potency is the fitted concentration of half-maximal effect). In outline: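 qHTS in GR-bla HeLa cells: 4 h settling at 37 C/5% CO2, 18 h compound incubation at 37 C, 2 h LiveBLAzer B/G FRET substrate at room temperature, fluorescence intensity measured.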

For test [5], the system named is thyroid hormone receptor (rat, GH3 cells). Description: qHTS assay to identify small molecule agonists of the thyroid receptor (TR) signaling pathway (AID 743066; calls by dose curve).
The nature of test [6]: qHTS assay to identify small molecule antagonists of the estrogen receptor alpha (ER-alpha) signaling pathway - cell viability counter screen (AID 743074; calls by dose curve;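 note: HEK293 cells carrying ER-alpha-UAS-bla reporter stimulated with 17beta-estradiol; nearly all actives have a fitted effect of over 45% in size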; note: potency is the fitted concentration of half-maximal effect).
Test [7] addresses Peroxisome proliferator-activated receptor gamma (Homo sapiens) (UniProt P37231). In words: qHTS assay to identify small molecule agonists of the peroxisome proliferator-activated receptor gamma (PPARg) signaling pathway (AID 743094; active = well fitted activation curve with a large enough effect in the signal ratio in the repeat runs, not every such curve was filed as active; the % refers to the signal ratio). Summed up:
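Compounds dissolved in DMSO were added to PPARg UAS-bla HEK293H cells for 17 h at 37C, and reporter expression was quantified by fluorescence intensity after 1 h with LiveBLAzer B/G FRET substrate.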

Test [8] is described as follows: qHTS assay to identify small molecule antagonists of the peroxisome proliferator-activated receptor gamma (PPARg) signaling pathway - cell viability counter screen (AID 743194). Note: nearly all actives have a fitted effect of over 55% in size. Note: potency is the fitted concentration of half-maximal effect. The following applies: Potency: co-treated with 50 nM rosiglitazone unless noted. Summed up: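 Cytotoxicity counter screen in PPARg-bla HEK293H cells, same wells as reporter assay. Compounds plus 50 nM rosiglitazone (final) for 17 h at 37 C, then viability read by CellTiter-Glo luminescence.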

Test [9] in a line: qHTS assay for small molecule agonists of the antioxidant response element (ARE) signaling pathway - cell viability counter screen (AID 743203; calls by dose curve; note: nearly all actives have a fitted effect of over 55% in size; note: potency is the fitted concentration of half-maximal effect). Summed up:
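Following 16 hrs of compound treatment at 37C, HepG2 cells with an ARE-controlled beta-lactamase gene were lysed with CellTiter-Glo. Luminescence was read after 30 min at room temperature.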

Test [10] can be described thus: qHTS assay for small molecule activators of the heat shock response signaling pathway - cell viability counter screen (AID 743209). Note: nearly all actives have a fitted effect of over 50% in size. Note: potency is the fitted concentration of half-maximal effect. Summed up:
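Readout: CellTiter-Glo luminescence, 30 min at room temperature. System: HSE-bla HeLa cells, 1500/well, plated overnight. Treatment: compounds in DMSO, 5 h at 37 C.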

Test [11] can be described thus: qHTS assay to identify small molecule antagonists of the peroxisome proliferator-activated receptor delta (PPARd) signaling pathway - cell viability counter screen (AID 743213). Note: nearly all actives have a fitted effect of over 50% in size. Note: potency is the fitted concentration of half-maximal effect. Summed up:
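Luminescence from CellTiter-Glo, added after the bla read and incubated 30 min at room temperature, gives viability of HEK293H PPARd-bla cells exposed to compounds for 17 h at 37 C with 300 nM L165041.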

Test [12] is described as follows: qHTS assay to identify small molecule agonists of the farnesoid-X-receptor (FXR) signaling pathway - cell viability counter screen (AID 743218). Note: nearly all actives have a fitted effect of over 45% in size. Note: potency is the fitted concentration of half-maximal effect. In outline: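 Parallel cytotoxicity test: compound-treated (16 h, 37 C) HEK 293T FXR-bla reporter cells were lysed with CellTiter-Glo and luminescence recorded.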
Test [13] is described as follows: qHTS assay to identify small molecule agonists of the vitamin D receptor (VDR) signaling pathway - cell viability counter screen (AID 743224). Note: nearly all actives have a fitted effect of over 50% in size. Note: potency is the fitted concentration of half-maximal effect. In outline: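 Plated VDR-bla cells (4 h, 37C) received compound, incubated 16 h, then LiveBLAzer substrate 2 h RT; CellTiter-Glo added afterwards, luminescence read at 30 min.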
The nature of test [14]: qHTS assay to identify small molecule antagonists of the vitamin D receptor (VDR) signaling pathway - cell viability counter screen (AID 743225). Note: nearly all actives have a fitted effect of over 50% in size. Note: potency is the fitted concentration of half-maximal effect. Summed up:
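Read-out: CellTiter-Glo luminescence measured 30 min after reagent addition at room temperature. Cells were VDR-bla HEK 293T exposed 16 h at 37C, 5% CO2, to compound with 3 nM final calcitriol agonist.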

The nature of test [15]: qHTS assay to identify small molecule antagonists of the retinoid-related orphan receptor gamma (ROR-gamma) signaling pathway - cell viability counter screen (AID 1159520). In outline:
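Tet-on ROR gamma CHO cells were given compounds for 2 hr, then doxycycline hyclate at 1 uM final, and incubated 16 hr at 37 C. Viability was measured as ATP content by CellTiter-Glo luminescence.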

A short description of test [16]: qHTS assay to identify small molecule agonists of the hypoxia (HIF-1) signaling pathway (AID 1224846; active = well fitted activation curve with a large enough effect in the signal ratio in the repeat runs, not every such curve was filed as active; the % refers to the signal ratio). In outline:
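A low-serum medium (0.5% dialyzed FBS) holding 2,000 HRE-bla ME-180 cells per well is preincubated for 5 hrs, dosed with compounds by pintool, and kept a further 17 hrs at 37C, 5% CO2 before CCF4-AM FRET detection of beta-lactamase.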

Test [17] addresses Peroxisome proliferator-activated receptor delta (Homo sapiens) (UniProt Q03181). In words: qHTS assay to identify small molecule agonists of the peroxisome proliferator-activated receptor delta (PPARd) signaling pathway (AID 743212; calls by dose curve). Summed up: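 GeneBLAzer UAS-bla HEK293H cells carrying a PPARδ construct were exposed to compounds at 37 °C. Beta-lactamase activity was read by FRET fluorescence after 2 h at room temperature with LiveBLAzer B/G substrate.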

Test [18] has as its target Vitamin D3 receptor (Homo sapiens) (UniProt P11473). Description: qHTS assay to identify small molecule agonists of the vitamin D receptor (VDR) signaling pathway (AID 743222; calls by dose curve). In outline:
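In VDR-bla cells, compound-induced beta-lactamase expression is quantified by FRET substrate fluorescence. Treatment lasts 16 h at 37C; substrate develops 2 h at room temperature.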

A short description of test [19]: qHTS assay to identify small molecule phospholipidosis (PLD) inducers (AID 1259344; active = well fitted curve in the direction sought with a large enough effect; an effect the other way counts as inactive or inconclusive; note: potency is the fitted concentration of half-maximal effect). In outline:
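HepG2 cells, 900/well, treated with compound plus LipidTOX Red for 24 h at 37 C; amiodarone positive and DMSO negative controls. Fixed with paraformaldehyde/Hoechst, then high-content imaging scored LipidTOX pit count and integrated intensity per well and per cell.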

Test [20] can be described thus: qHTS assay to identify small molecule agonists of the retinoic acid receptor (RAR) signaling pathway (AID 1159553). In outline:
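Reporter readout comes from luciferase under RARE control in C3RL4 cells; compound exposure lasts 6 hr at 37 C in 5% CO2, and luminescence is recorded following a 30 min room-temperature incubation with reagent.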

Chain of Peroxisome proliferator-activated receptor gamma (Homo sapiens) (P37231 whole entry, looked up): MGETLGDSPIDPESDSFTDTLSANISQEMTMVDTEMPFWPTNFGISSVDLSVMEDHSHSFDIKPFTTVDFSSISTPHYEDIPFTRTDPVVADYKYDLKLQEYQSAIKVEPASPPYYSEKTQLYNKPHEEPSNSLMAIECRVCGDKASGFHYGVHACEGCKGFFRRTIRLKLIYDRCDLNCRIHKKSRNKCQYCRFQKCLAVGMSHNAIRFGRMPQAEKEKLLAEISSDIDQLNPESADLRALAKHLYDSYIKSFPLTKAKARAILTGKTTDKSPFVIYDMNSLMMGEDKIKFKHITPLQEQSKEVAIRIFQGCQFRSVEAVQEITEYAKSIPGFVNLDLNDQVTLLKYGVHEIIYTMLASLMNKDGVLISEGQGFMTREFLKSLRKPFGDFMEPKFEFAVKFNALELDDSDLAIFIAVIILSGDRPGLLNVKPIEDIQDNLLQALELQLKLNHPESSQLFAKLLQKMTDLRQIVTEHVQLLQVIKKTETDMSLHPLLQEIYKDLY
Chain of Vitamin D3 receptor (Homo sapiens) (P11473 whole entry, looked up): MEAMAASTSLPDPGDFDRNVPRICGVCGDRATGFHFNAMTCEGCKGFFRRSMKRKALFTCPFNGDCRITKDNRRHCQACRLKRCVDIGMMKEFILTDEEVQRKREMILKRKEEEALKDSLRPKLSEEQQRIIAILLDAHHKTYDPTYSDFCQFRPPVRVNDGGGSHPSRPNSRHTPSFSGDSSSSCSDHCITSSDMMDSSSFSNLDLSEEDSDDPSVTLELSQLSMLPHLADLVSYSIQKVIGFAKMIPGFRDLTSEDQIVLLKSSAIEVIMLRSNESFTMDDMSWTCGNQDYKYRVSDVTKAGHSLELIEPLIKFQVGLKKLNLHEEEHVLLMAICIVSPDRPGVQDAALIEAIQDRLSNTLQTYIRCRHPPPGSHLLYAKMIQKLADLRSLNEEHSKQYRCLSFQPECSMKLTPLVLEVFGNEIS
Chain of Peroxisome proliferator-activated receptor delta (Homo sapiens) (Q03181 whole entry, looked up): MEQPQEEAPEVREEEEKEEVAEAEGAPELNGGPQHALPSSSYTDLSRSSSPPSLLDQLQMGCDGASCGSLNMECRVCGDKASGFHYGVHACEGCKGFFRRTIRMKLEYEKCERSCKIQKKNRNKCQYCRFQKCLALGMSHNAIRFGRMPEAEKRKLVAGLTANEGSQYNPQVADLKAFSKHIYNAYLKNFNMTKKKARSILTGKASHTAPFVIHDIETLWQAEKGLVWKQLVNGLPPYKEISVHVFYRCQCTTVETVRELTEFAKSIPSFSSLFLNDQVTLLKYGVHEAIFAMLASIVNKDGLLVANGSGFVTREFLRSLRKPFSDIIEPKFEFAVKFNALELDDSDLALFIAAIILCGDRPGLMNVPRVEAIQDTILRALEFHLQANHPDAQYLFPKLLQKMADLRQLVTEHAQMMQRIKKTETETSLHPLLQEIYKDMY
Chain of Glucocorticoid receptor (Homo sapiens) (P04150 whole entry, looked up): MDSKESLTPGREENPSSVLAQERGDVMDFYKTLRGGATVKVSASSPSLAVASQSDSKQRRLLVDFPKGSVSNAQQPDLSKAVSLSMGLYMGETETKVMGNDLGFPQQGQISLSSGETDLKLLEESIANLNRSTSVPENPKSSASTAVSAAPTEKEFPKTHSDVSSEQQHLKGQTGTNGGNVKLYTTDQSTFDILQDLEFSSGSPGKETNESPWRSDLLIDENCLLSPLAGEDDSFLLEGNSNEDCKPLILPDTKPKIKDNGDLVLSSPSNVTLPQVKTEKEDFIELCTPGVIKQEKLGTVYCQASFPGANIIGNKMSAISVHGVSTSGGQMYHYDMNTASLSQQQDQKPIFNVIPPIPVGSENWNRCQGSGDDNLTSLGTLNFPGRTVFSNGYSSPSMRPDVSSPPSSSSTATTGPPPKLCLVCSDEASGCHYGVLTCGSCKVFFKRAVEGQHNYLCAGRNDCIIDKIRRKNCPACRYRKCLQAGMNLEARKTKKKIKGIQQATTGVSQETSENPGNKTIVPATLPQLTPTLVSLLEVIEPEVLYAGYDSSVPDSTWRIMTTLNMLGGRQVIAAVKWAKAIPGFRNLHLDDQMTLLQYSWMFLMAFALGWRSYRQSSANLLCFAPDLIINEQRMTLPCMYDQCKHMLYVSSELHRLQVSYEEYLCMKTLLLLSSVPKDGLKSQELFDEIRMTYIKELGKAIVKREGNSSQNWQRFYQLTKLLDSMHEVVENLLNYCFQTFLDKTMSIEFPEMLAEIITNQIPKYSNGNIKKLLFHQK

As for `CN1CSC(=S)N(C)C1`, the Potency result in test [1], in test [2], in test [3], in test [5], in [6] and in test [7] was “inactive” throughout. Moreover, the Potency result in [8], in test [9] and in test [14] was “inactive” throughout. In addition, the Potency is 1.94 µM (active) in [4]; “inactive and 1.09 µM (active)” in test [10]; 7.72 µM (active) and 5.48 µM (active) in test [11]; 4.87 µM (active) in [12]; 6.13 µM (active) and 3.88 µM (active) in test [13].
Consider `Cc1ccc(N(SC(F)(Cl)Cl)S(=O)(=O)N(C)C)cc1`, for which the Potency in [8] was 7.76 µM (active); in test [9], 7.7 µM (active); in test [11], 13.8 µM (active); in test [12], 13.8 µM (active); in [13] it was 7.76 µM (active); in [15], 6.11 µM (active).
For `CCN(CC)C(=O)Cl`, the molecule was classed as inactive in test [16].
Turning to `Nc1ccc(Cl)cc1Cl`, the molecule was classed as inactive in [17].
`Cc1cc(C(C)(C)c2ccc(O)c(C)c2)ccc1O`: the Potency was 6.53 µM (active) in test [3], 37 µM (active) in [8], 46.2 µM (active) in test [9] and 33 µM (active) in test [13]. Besides, the Potency entry in test [5] and in test [6] was “inactive” throughout. Further, the molecule was called inactive in [17] and in test [18].
For `ClC1=C(Cl)[C@]2(Cl)[C@@H]3[C@@H](Cl)[C@H]4O[C@H]4[C@@H]3C1(Cl)C2(Cl)Cl`, the Potency result in test [1], in test [2], in test [6], in [7] and in test [11] was “inactive” throughout. Further, in test [8], the Potency was 43.6 µM (active). Also, the molecule was called inactive in [17], in [18] and in [16].
Regarding `c1ccc2c(c1)Sc1ccccc1N2CC1CN2CCC1CC2` (configuration not stated), the Potency result in [2] and in test [4] was “inactive” each time. Besides, the Potency was 21.3 µM (active) in [6]; 26.6 µM (active) in [8]; 13.3 µM (active) in test [9]; 9.44 µM (active) in [11]; 10.6 µM (active) in [12]; 21.1 µM (active) in test [13]. The values for the Potency in test [14] and in test [19] were 21.3 µM (active) and 3.55 µM (active), respectively. Further, the result in test [16] was inactive.
For `Clc1ccccc1-c1ccccc1Cl`, the Potency in test [3] is 19.6 µM (active). Besides, the Potency entry in test [4], in [6], in [7], in test [9], in [10] and in [11] was “inactive” in each case. Also, the Potency result in [12], in test [13] and in test [14] was “inactive” each time. Also, the molecule was classed as inactive in test [17], in [18] and in [20].
As for `CCOC(=O)C(O)(c1ccc(Cl)cc1)c1ccc(Cl)cc1`, the Potency in [1] was 15.5 µM (active); in test [2], 30.9 µM (active); in test [6], 24.8 µM (active) and inactive; in test [9] it was 24.6 µM (active); in test [10], 7.84 µM (active) and inactive; in test [11], 22.1 µM (active). The Potency in test [12] was 24.8 µM (active) and inactive; in test [13], 7.84 µM (active) and 43.6 µM (active); in test [14], 11.1 µM (active) and 38.9 µM (active). The Potency entry in test [5] and in [7] was “inactive” each time. Also, the result in test [17], in test [18] and in test [16] was inactive.
